Platelet DG rel = modulates dense granule release in human platelets; actives 0.22% (n = 300,000); human platelet-rich plasma, SFLLRN dense granule ATP release, luminescence; inhibition, %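 (compounds screened at 7.5 µM in platelet-rich plasma)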;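 active = mean replicate score, as percent of positive control, at or above 50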
SENP8 block-1 = SENP8 protease inhibition; Q96LD8; purified SENP8, Z-RLRGG-aminoluciferin cleavage, luminescence; inhibition, % at 10 µM; actives 1.2% (n = 330,000); AID 2540; in the data active = inhibition above about 50%
SENP8 block-2 = inhibitors of human SENP8 protease. actives 0.64% (n = 360,000). recombinant SENP8, Nedd8 substrate fluorescence. inhibition, % at 20 µM. Q96LD8; in the data active = inhibition mostly above about 40%, no sharp cut-off; inactive = mostly below about 27%
SENP6 block = inhibitors of human SENP6 protease; Q9GZR1; Recombinant SENP6 catalytic domain, aminoluciferin luminescence; inhibition, % at 10 µM; actives 1.8% (n = 330,000);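 active = inhibition above about 50% at the single tested dose, limit read from the data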;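 note: plate controls were DMSO wells with enzyme for no effect and DMSO wells lacking enzyme for full effect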
SENP7 inh = inhibitors of human SENP7 protease | Q9BQF6 | recombinant SENP7, Z-RLRGG-aminoluciferin luminescence, 40 min | inhibition, % at 5 µM | actives 1.5% (n = 330,000) | AID 434973;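 active = inhibition above about 50% at the single test dose, limit read from the data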;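 note: plate controls were DMSO with enzyme for no effect and no enzyme buffer wells for full effect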
Target sequence (Q9BQF6 706-1050 limits assumed): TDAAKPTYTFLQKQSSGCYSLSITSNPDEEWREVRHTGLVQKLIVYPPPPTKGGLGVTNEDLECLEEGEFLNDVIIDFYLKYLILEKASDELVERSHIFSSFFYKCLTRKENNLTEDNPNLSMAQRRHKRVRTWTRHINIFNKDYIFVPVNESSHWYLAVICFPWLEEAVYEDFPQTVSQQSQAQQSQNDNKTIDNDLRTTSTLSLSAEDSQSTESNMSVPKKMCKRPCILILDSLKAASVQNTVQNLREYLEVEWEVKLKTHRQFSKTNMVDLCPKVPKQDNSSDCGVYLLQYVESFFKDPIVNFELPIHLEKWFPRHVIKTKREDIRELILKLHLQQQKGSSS
SENP8 conf-1 = human SENP8 inhibition, confirmed. inhibition, % at 12.5 µM. AID 488912. Recombinant SENP8, Z-RLRGG-aminoluciferin luminescence, 60 min. actives 40% (n = 6,200). shares compounds with SENP7 inh;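 active = mean inhibition across replicates above about 50%, limit read from the data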
SENP6 conf = confirmation of human SENP6 protease inhibitors; shares compounds with SENP7 inh; recombinant SENP6, Z-RLRGG-aminoluciferin luminescence; inhibition, % at 12.5 µM; actives 58% (n = 6,200); AID 488915
SENP7 confirm = confirmation of human SENP7 protease inhibitors; shares compounds with SENP7 inh; actives 69% (n = 6,200); inhibition, % at 12.5 µM; recombinant SENP7, Z-RLRGG-aminoluciferin luminescence, 40 min; AID 488917
Casp3 select = caspase-3 inhibition (SENP selectivity assay); actives 60% (n = 6,200); inhibition, % at 12.5 µM; purified caspase-3, Z-DEVD-aminoluciferin luminescence, 60 min; shares compounds with SENP7 inh;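 active = mean inhibition above about 50%, limit read from the data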;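 note: plate controls were enzyme with DMSO for no effect and wells without caspase-3 for full effect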
Target sequence (P42574 28-227 limits assumed): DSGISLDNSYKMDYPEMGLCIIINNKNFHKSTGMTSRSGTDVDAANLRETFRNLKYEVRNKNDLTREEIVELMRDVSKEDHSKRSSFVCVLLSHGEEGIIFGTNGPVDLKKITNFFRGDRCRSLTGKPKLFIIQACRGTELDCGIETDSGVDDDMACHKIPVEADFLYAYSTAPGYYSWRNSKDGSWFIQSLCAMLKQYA
SENP luc ctr = luminescence interference (SENP counter-screen) | Pre-incubated SENP8/Z-RLRGG-aminoluciferin, luciferase luminescence interference | shares compounds with SENP7 inh | AID 488919 | inhibition, % at 12.5 µM | actives 39% (n = 6,200);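 active = mean inhibition above about 50% when retested at one dose, limit read from the data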;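 note: plate controls were DMSO wells with completed reaction for no effect and substrate without enzyme for full effect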
SENP8 conf-2 = confirmation of human SENP8 protease inhibitors; AID 624319; inhibition, % at 25 µM; shares compounds with SENP8 block-2; actives 15% (n = 1,400); purified SENP8, Nedd8-AMC/pro-Nedd8 cleavage fluorescence, 30 min; in the data active = inhibition mostly above about 39%, no sharp cut-off; inactive = mostly below about 34%
The depositor's hits bear a star; i = inactive; . = no result given. Only some compounds are listed: those with a hit (about 2.4% of all), similar ones and a draw of the others.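 Rule for the calls, unless noted: active = mean inhibition above about 50% in the one-dose retest (limit read from the data); inactive = the rest.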

SMILES	Platelet DG rel	SENP8 block-1	SENP8 block-2	SENP6 block	SENP7 inh	SENP8 conf-1	SENP6 conf	SENP7 confirm	Casp3 select	SENP luc ctr	others
COC(=O)c1ccc(OCC(O)CNCC(c2ccc(OC)cc2)N(C)C)c(OC)c1 (centres undefined)	4	0	1	12	3	.	.	.	.	.
COC(=O)c1sccc1-c1ccc(C(=O)Nc2cccnc2)o1	-4	21	-96	48	52*	45	40	76*	59*	4
Cc1ccccc1N1C(=O)Cc2ccccc2C1=O	3	27	88*	67*	37	17	57*	33	24	-4	SENP8 conf-2=37
COc1ccc(C(=O)NC2CC2)cc1OC1CCN(C(C)CSC)CC1 (centres undefined)	-4	14	6	7	-3	.	.	.	.	.
CN(C(=O)Nc1ccccc1)C1CCS(=O)(=O)C1 (centres undefined)	.	-11	12	-10	-5	.	.	.	.	.
Nc1[nH]n(-c2ccccc2)c(=O)c1N=Nc1ccc2c(c1)OCCO2	-7	84*	36	73*	93*	43	94*	99*	83*	36
CC1CCN(c2ccc(NC(=O)c3ccc([N+](=O)[O-])o3)cc2)CC1	0	45	55*	75*	78*	-23	-3	6	11	-3	SENP8 conf-2=-1
CN(C)c1cc(Cl)c2nonc2c1N	-7	96*	89*	95*	91*	15	33	5	-4	-6	SENP8 conf-2=56*
Cc1noc(C)c1COC(=O)c1ccc(-c2nc3ccccc3s2)s1	-7	6	i	29	29	.	.	.	.	.
COCCN(C(=O)c1ccc(-c2ccc([N+](=O)[O-])cc2)o1)c1c(N)n(CC(C)C)c(=O)[nH]c1=O	.	-2	-26	-1	9	.	.	.	.	.
CSc1nnc(C)c(/C=C/NOCc2ccc(Cl)cc2)n1	-2	3	44*	25	7	.	.	.	.	.	SENP8 conf-2=40
Oc1ccccc1OCc1nc2ccccc2s1	2	70*	10	82*	81*	-4	76*	94*	78*	80*
O=C1/C(=C/c2ccco2)CCc2ccccc21	10	75*	-50	87*	-1	97*	99*	102*	96*	94*
CC(C)C[C@H]1CNC(=S)N1C[C@H]1CCCN1C[C@H](Cc1ccccc1)N1C[C@H](CC(C)C)N(CCc2ccccc2)C1=S	.	.	20	.	.	.	.	.	.	.
NC(=S)NNc1cccc2cccnc12	7	49	51*	91*	38	-3	12	-5	8	4	SENP8 conf-2=66*
O=C1C[C@H](NC(=O)OCc2ccccc2)CO1	.	-10	1	0	8	.	.	.	.	.
CCCNC(=O)C1(C)CCCN(Cc2cc(-c3ccccc3)n(C)n2)C1 (centres undefined)	.	.	8	.	.	.	.	.	.	.
COc1ccccc1N1C(=O)Cc2ccccc2C1=O	-2	19	90*	69*	40	18	63*	31	15	-3	SENP8 conf-2=55*
O=C1c2ccccc2CN1c1ccccc1	-5	9	-1	40	38	.	.	.	.	.
O=C(O)c1cc(Cl)c(Cl)cc1C(=O)Nc1cccc2cccnc12	-2	11	61*	44	69*	-24	-14	-3	-6	-6	SENP8 conf-2=9
COc1cc(NC(C)CCCN)c2ncccc2c1 (centres undefined)	2	49	47*	64*	84*	44	69*	30	97*	1	SENP8 conf-2=81*
CCCC[n+]1ccn(-c2nc3ccccc3nc2[N-]S(=O)(=O)c2ccc(Br)cc2)c1	-5	2	-479	-29	1	.	.	.	.	.
C/C(=N\Nc1ccc([N+](=O)[O-])cc1)c1ccc(-n2nncc2C)cc1	-5	-5	-190	-2	-10	.	.	.	.	.
COC(=O)c1ccccc1NC(=O)/C=C/c1ccco1	-4	17	-32	35	8	.	.	.	.	.
O=C1Cc2ccccc2C(=O)N1OCc1ccc(Cl)cc1	-2	28	92*	71*	52*	12	28	17	15	4	SENP8 conf-2=64*
SMILES	Platelet DG rel	SENP8 block-1	SENP8 block-2	SENP6 block	SENP7 inh	SENP8 conf-1	SENP6 conf	SENP7 confirm	Casp3 select	SENP luc ctr	others
CCc1ccc(C2=NN(C(C)=O)C(c3ccco3)C2)cc1 (centres undefined)	3	83*	-1	82*	81*	92*	92*	99*	90*	92*
O=[N+]([O-])c1cc([N+](=O)[O-])c2nonc2c1Nc1ccc(O)cc1	-14	-1	79*	58*	18	-4	2	-5	4	21	SENP8 conf-2=22
O=C(Nc1ccc(Cl)cc1)/C(=C/c1cccc(O)c1)c1nc2ccccc2s1	11	-7	-22	-17	-6	.	.	.	.	.
O=C(CCc1ccccc1)c1c(O)cc(O)cc1O	-4	52*	48*	63*	-7	65*	60*	77*	19	67*	SENP8 conf-2=28
CCn1ccc(C(=O)Nc2ccc3c(c2)CCC3)n1	5	25	10	43	59*	44	45	81*	65*	57*
Nc1ccc(N2CCOCC2)c2nonc12	0	4	69*	60*	30	13	28	5	-3	-2	SENP8 conf-2=78*
Cc1c(C(=O)NCc2n[nH]c(=S)n2-c2ccc(F)cc2)cccc1[N+](=O)[O-]	0	-7	7	-34	-8	.	.	.	.	.
O=C(CCCCl)Nc1nc(-c2ccc3c(c2)OCCO3)cs1	2	0	9	-38	0	.	.	.	.	.
CCOc1ccc(/C=C/C(=O)Oc2ccccc2)cc1	2	12	-2	12	59*	16	15	34	33	12
O=C1C2=C(c3ccccc31)[N+](=O)[C@@H]1CCCC[C@@H]1N2[O-]	2	49	74*	81*	57*	14	56*	25	15	5	SENP8 conf-2=74*
Cc1ccc(S(=O)(=O)N2CCN(C(=O)COC(=O)c3cncc(Br)c3)CC2)c(C)c1	.	9	16	4	8	.	.	.	.	.
COC(=O)C1CCN(S(=O)(=O)CCNC(=O)c2ccc(F)cc2)CC1	3	-6	9	-7	-6	.	.	.	.	.
Cc1cc(NC(=O)CN2C(=O)c3ccccc3C2=O)no1	-2	2	16	-8	5	.	.	.	.	.
Oc1ccc(N=Cc2ccc(OCc3ccccc3)cc2)cc1	4	57*	66*	91*	43	-3	57*	68*	50	7	SENP8 conf-2=-9

Compound activity as filed in PubChem BioAssay.
